Measured values taken from PubChem BioAssay (NCI).
This is part of a sample that, as a whole, favours compounds with a hit. Of some 79,000 tested, about 15% had one in any assay. Active and inactive are the calls of the source. No stated cut-off is given here; in the data, active means growth inhibition above about 70%; inactive means the rest.

What was measured:
[1] = NCI Yeast Anticancer Drug Screen. Data for the rad52 strain (AID 147);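 further: 0% = growth of vehicle-treated control cultures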; settings: S. cerevisiae rad52 mutant growth inhibition, active compounds read high
How it was run: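 Read-out: growth inhibition versus vehicle-treated controls. Cells were a DNA repair-deficient yeast strain treated with compounds.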

[2] = NCI Yeast Anticancer Drug Screen. Data for the wt1 strain (AID 149);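 further: 0% = growth of vehicle-treated wt1 cultures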; settings: S. cerevisiae wt1 strain (SPY 50644) growth inhibition, active compounds read high
How it was run: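 Measured: growth of wt1 yeast under compound versus vehicle treatment, reported as inhibition.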

[3] = NCI Yeast Anticancer Drug Screen. Data for the mgt1 strain (AID 153); settings: S. cerevisiae mgt1 mutant growth inhibition, active compounds read high
How it was run: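 mgt1 yeast grown with test compound; read-out is growth inhibition versus vehicle-treated cultures.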

[4] = NCI Yeast Anticancer Drug Screen. Data for the rad50 strain (AID 155);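 further: 0% = growth of vehicle-only cultures of the same strain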; settings: S. cerevisiae rad50 strain growth inhibition, active compounds read high
How it was run: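 Growth of the mutant yeast was measured after compound exposure and referenced to vehicle-treated cultures.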

[5] = NCI Yeast Anticancer Drug Screen. Data for the mec2-1 strain (AID 157); settings: S. cerevisiae mec2-1 strain, active compounds read high
How it was run: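 Yeast mec2-1 mutant treated with compound. Readout: growth inhibition vs vehicle controls.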

[6] = NCI Yeast Anticancer Drug Screen. Data for the rad14 strain (AID 159);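 further: 0% = growth of vehicle-treated control cultures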; settings: S. cerevisiae rad14 strain growth inhibition, active compounds read high
How it was run: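 Here, inhibition of yeast growth was measured after compound exposure, using a strain with a genetic defect in DNA damage repair and vehicle-treated cultures as the reference.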

[7] = NCI Yeast Anticancer Drug Screen. Data for the sgs1 mgt1 strain (AID 161);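 further: 0% = growth of cultures given vehicle only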; settings: S. cerevisiae sgs1 mgt1 strain, active compounds read high
How it was run: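 Read-out: growth inhibition vs vehicle controls. Cells: mutant yeast strain deficient in DNA damage repair.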

[8] = NCI Yeast Anticancer Drug Screen. Data for the CLN2oe strain (AID 163);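 further: 0% = growth of vehicle-only control cultures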; settings: S. cerevisiae CLN2oe strain, active compounds read high
How it was run: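 Read-out: yeast growth inhibition, expressed relative to vehicle-only controls. The strain bears an engineered cell-cycle alteration.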

[9] = NCI Yeast Anticancer Drug Screen. Data for the cln2 rad14 strain (AID 165);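 further: 0% = growth equal to vehicle treated cultures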; settings: S. cerevisiae cln2 rad14 strain, active compounds read high
How it was run: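 cln2 rad14 yeast strain; compound exposure; growth inhibition read vs vehicle controls.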

[10] = NCI Yeast Anticancer Drug Screen. Data for the bub3 strain (AID 167); settings: S. cerevisiae bub3 mutant strain, active compounds read high
How it was run: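 Whole-cell yeast assay. The mutant strain was incubated with compounds, and growth inhibition was determined by comparison with vehicle-treated cells.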

[11] = NCI Yeast Anticancer Drug Screen. Data for the wt2 strain (AID 169);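 further: 0% = growth of vehicle-treated yeast cultures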; settings: S. cerevisiae wt2 strain growth inhibition, active compounds read high
How it was run: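 Read-out: growth inhibition versus vehicle-treated control cultures after compound exposure of the yeast strain.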

[12] = NCI Yeast Anticancer Drug Screen. Data for the mlh1 strain (AID 171);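 further: 0% = growth of vehicle-treated control cultures of the same strain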; settings: S. cerevisiae mlh1 strain growth inhibition, active compounds read high
How it was run: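 Read-out: growth inhibition versus vehicle controls. Strain: engineered yeast with a defined DNA repair or cell cycle defect, compound-treated.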

[13] = NCI Yeast Anticancer Drug Screen. Data for the sgs1 strain (AID 173);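 further: 0% = growth of vehicle-only control cultures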; settings: S. cerevisiae sgs1 mutant, active compounds read high
How it was run: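 Read-out: yeast growth inhibition relative to vehicle controls, following compound exposure of a strain with a defined DNA repair/cell cycle alteration.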

[14] = NCI Yeast Anticancer Drug Screen. Data for the mlh1 rad18 strain (AID 175); settings: S. cerevisiae mlh1 rad18 strain growth inhibition, active compounds read high
How it was run: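 Yeast w/ defined DNA-repair lesions; compound exposure; growth vs vehicle controls → % inhibition.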

[15] = NCI Yeast Anticancer Drug Screen. Data for the rad18 strain (AID 177); settings: S. cerevisiae rad18 mutant growth inhibition, active compounds read high
How it was run: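 Readout: growth inhibition vs vehicle controls. Cells: genetically altered yeast strain, DNA repair defect.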

[16] = at 5.0 µM (retest, dose inferred, filed as 0.5)
[17] = at 50.0 µM (retest, dose inferred, filed as 5.0)

Measured: growth inhibition

O=C(O)CNc1ccc(Cl)c(Cl)c1
inactive: [1]; at 1.2 µM -2% | [1]; at 3.7 µM 0% | [1]; at 11.0 µM 14% | [2]; at 1.2 µM -3% | [2]; at 3.7 µM -6% | [2]; at 11.0 µM -6% | [2]; at 33.0 µM 25% | [3]; at 1.2 µM -2% | [3]; at 3.7 µM -4% | [3]; at 11.0 µM -6% | [3]; at 33.0 µM 32% | [4]; at 1.2 µM -2% | [4]; at 3.7 µM 6% | [4]; [16] -7% | [4]; at 11.0 µM 13% | [4]; [17] 18% | [5]; at 1.2 µM -10% | [5]; at 3.7 µM -1% | [5]; [16] -7% | [5]; at 11.0 µM -8% | [5]; at 33.0 µM 38% | [5]; [17] 30% | [5]; at 50.0 µM 57.2% | [6]; at 1.2 µM -6% | [6]; at 3.7 µM -7% | [6]; at 11.0 µM -7% | [6]; at 33.0 µM 48% | [7]; [16] -6% | [7]; [17] 22% | [7]; at 50.0 µM 38.4% | [8]; at 1.2 µM -4% | [8]; at 3.7 µM -1% | [8]; at 11.0 µM 0% | [8]; at 33.0 µM 58% | [9]; [16] 10% | [9]; [17] 1% | [10]; at 1.2 µM -9% | [10]; at 3.7 µM -12% | [10]; [16] -8% | [10]; at 11.0 µM 5% | [10]; at 33.0 µM 67% | [10]; [17] 17% | [11]; at 1.2 µM -5% | [11]; at 3.7 µM -5% | [11]; at 11.0 µM -6% | [12]; at 1.2 µM -2% | [12]; at 3.7 µM 1% | [12]; at 11.0 µM 2% | [13]; at 1.2 µM -3% | [13]; at 3.7 µM -5% | [13]; at 11.0 µM 4% | [14]; [16] -16%
active: [1]; at 33.0 µM 77% | [1]; at 100.0 µM 98% | [2]; at 100.0 µM 98% | [3]; at 100.0 µM 99% | [4]; at 33.0 µM 75% | [4]; at 50.0 µM 78.2% | [4]; at 100.0 µM 98% | [5]; at 100.0 µM 99% | [6]; at 100.0 µM 98% | [8]; at 100.0 µM 98% | [9]; at 50.0 µM 84.2% | [10]; at 50.0 µM 87.3% | [10]; at 100.0 µM 98% | [11]; at 33.0 µM 78% | [11]; at 100.0 µM 99% | [12]; at 33.0 µM 71% | [12]; at 100.0 µM 99% | [13]; at 33.0 µM 74% | [13]; at 100.0 µM 98% | [14]; [17] 76% | [14]; at 50.0 µM 89.2%

CCC[CH2][Ge]([CH2]CCC)([CH2]CCC)[O]C(=O)C(OC)c1ccccc1 (stereo unspecified)
inactive: [1]; at 1.2 µM 0% | [1]; at 3.7 µM 6% | [1]; at 11.0 µM 25% | [1]; at 33.0 µM 66% | [2]; at 1.2 µM -3% | [2]; at 3.7 µM -6% | [2]; at 11.0 µM -3% | [2]; at 33.0 µM 30% | [3]; at 1.2 µM -2% | [3]; at 3.7 µM -1% | [3]; at 11.0 µM 1% | [3]; at 33.0 µM 58% | [4]; at 1.2 µM 2% | [4]; at 3.7 µM 8% | [4]; [16] 60% | [4]; at 11.0 µM -2% | [4]; at 33.0 µM 64% | [4]; [17] 60% | [4]; at 50.0 µM 69.9% | [5]; at 1.2 µM -1% | [5]; at 3.7 µM -1% | [5]; [16] 57% | [5]; at 11.0 µM 7% | [5]; at 33.0 µM 34% | [5]; [17] 57% | [6]; at 1.2 µM -2% | [6]; at 3.7 µM -7% | [6]; at 11.0 µM -10% | [6]; at 33.0 µM 26% | [7]; [16] 59% | [7]; [17] 59% | [8]; at 1.2 µM -6% | [8]; at 3.7 µM 1% | [8]; at 11.0 µM 6% | [8]; at 33.0 µM 41% | [9]; [16] 18% | [9]; [17] 18% | [9]; at 50.0 µM 66.5% | [10]; at 1.2 µM -6% | [10]; at 3.7 µM -4% | [10]; [16] 10% | [10]; at 11.0 µM 12% | [10]; at 33.0 µM 54% | [10]; [17] 10% | [11]; at 1.2 µM -3% | [11]; at 3.7 µM -4% | [11]; at 11.0 µM 0% | [11]; at 33.0 µM 48% | [12]; at 1.2 µM -4% | [12]; at 3.7 µM -5% | [12]; at 11.0 µM -1% | [12]; at 33.0 µM 60% | [13]; at 1.2 µM -1% | [13]; at 3.7 µM 1% | [13]; at 11.0 µM 11% | [14]; [16] 39% | [14]; [17] 39% | [15]; at 1.2 µM 5% | [15]; at 3.7 µM 4% | [15]; at 11.0 µM 22%
active: [1]; at 100.0 µM 98% | [2]; at 100.0 µM 97% | [3]; at 100.0 µM 99% | [4]; at 100.0 µM 98% | [5]; at 50.0 µM 75.5% | [5]; at 100.0 µM 98% | [6]; at 100.0 µM 95% | [7]; at 50.0 µM 82.8% | [8]; at 100.0 µM 98% | [10]; at 50.0 µM 76% | [10]; at 100.0 µM 97% | [11]; at 100.0 µM 98% | [12]; at 100.0 µM 98% | [13]; at 33.0 µM 71% | [13]; at 100.0 µM 94% | [14]; at 50.0 µM 78% | [15]; at 33.0 µM 80% | [15]; at 100.0 µM 98%
